Test results as given in PubChem BioAssay (NCATS).
Results filed as inconclusive are left out. Calls of active or inactive are those of the source. The call rests on the fitted dose curve; in most records, active means well fitted inhibition curve with a large enough effect; inconclusive means small, poorly fitted or top-dose-only effect, or effect the other way; inactive means flat fitted curve, though single readings scatter.

Each compound was assayed against Ubiquitin carboxyl-terminal hydrolase 2 (Homo sapiens) (UniProt O75604) (assay: qHTS Validation Assay for Inhibitors of Ubiquitin-specific Protease USP2a Using CHOP2 as the Reporter (AID 463106)). Conditions: USP2a cleavage of CHOP2 reporter, enzymatic; series mostly up to 38.3 µM.
Source text: NIH Molecular Libraries Screening Centers Network [MLSCN]
NIH Chemical Genomics Center [NCGC]
PI Name: Nicholson, Ben. Progenra Inc, Malvern, PA
Homeostasis of cellular proteins is maintained through a combination of synthesis and degradation. The pathway that accounts for the majority of protein degradation is the ubiquitin-proteasomal pathway. Ubiquitin (Ub) is highly conserved in all cells and the generation of a multi-Ub chain typically targets proteins for degradation by the proteasome. However, ubiquitination is highly reversible and dynamic. Deubiquitination, the reverse process, is catalyzed through the action of enzymes referred to as isopeptidases or deubiquitinating enzymes (DUBs). This group of enzymes is collectively responsible for maintaining adequate pools of free ubiquitin and regulating the ubiquitination status of cellular proteins. The class of DUBs referred to as the ubiquitin-specific proteases (USP) family functions endoproteolytically to cleave Ub chains from a wide range of protein substrates. USP2a deubiquitinates fatty acid synthase (FASN) which has recently been identified as an emerging oncology target. To identify inhibitors of USP2a a cell-free assay was employed.
The reporter enzyme chosen is an enterokinase called CHOP2, which is activated when the Ub is cleaved by USP2. The free and now activated reporter can subsequently act on its reporter substrate. […] The assay was developed by Progenra, Inc. and has been licensed for sale by LifeSensors, Inc. as Ub-CHOP2-Reporter-Kit (#PR1101).
NCGC Assay Protocol Summary:
The assay buffer, prepared fresh at the day of the assay, contains 20mM Tris-HCl pH 8.0, 2mM CaCl2, 2mM beta-Mercaptoethanol, 0.05% CHAPS. 3ul of 20nM (10nM final) USP2 core, which is stored on ice, is dispensed into a medium-binding black solid Kalypsys 1,536 well plate using the Kalypsys dispenser. The assay plate is then pinned with 23nL compound with the Kalypsys pintool in columns 5-48. The controls are pinned as follows: column 1 two-fold dilutions of 2M NEM in duplicate; column 2 2M NEM (final concentration 38.2mM); column 3&4 DMSO. The assay plate is incubated at RT for 30min. Subsequently, 1.5uL of 100nM (25nM final) Ub-CHOP2 and 1.5uL of 100nM (25nM final) Reporter Substrate (both stored on ice and protected from light) were dispensed into the plate using the Kalypsys dispenser. Plates were read after 60min RT incubation on a ViewLux (Perkin Elmer) plate reader using the following wavelengths Ex 485nm /Em 531nm.
Data were normalized to the to AC100 inhibition (NEM). Concentration-response curves were fitted to the normalized data and the concentration-response curves were then classified based on curve quality (r2), response magnitude and degree of measured activity. The time zero reading was used to flag fluorescence artifacts.
Keywords: ubiquitination, deubiquitination, proteases, profluorescent, MLSMR, MLPCN, NIH Roadmap, qHTS, NCGC

Sequence of Ubiquitin carboxyl-terminal hydrolase 2 (Homo sapiens) (O75604 whole entry, looked up): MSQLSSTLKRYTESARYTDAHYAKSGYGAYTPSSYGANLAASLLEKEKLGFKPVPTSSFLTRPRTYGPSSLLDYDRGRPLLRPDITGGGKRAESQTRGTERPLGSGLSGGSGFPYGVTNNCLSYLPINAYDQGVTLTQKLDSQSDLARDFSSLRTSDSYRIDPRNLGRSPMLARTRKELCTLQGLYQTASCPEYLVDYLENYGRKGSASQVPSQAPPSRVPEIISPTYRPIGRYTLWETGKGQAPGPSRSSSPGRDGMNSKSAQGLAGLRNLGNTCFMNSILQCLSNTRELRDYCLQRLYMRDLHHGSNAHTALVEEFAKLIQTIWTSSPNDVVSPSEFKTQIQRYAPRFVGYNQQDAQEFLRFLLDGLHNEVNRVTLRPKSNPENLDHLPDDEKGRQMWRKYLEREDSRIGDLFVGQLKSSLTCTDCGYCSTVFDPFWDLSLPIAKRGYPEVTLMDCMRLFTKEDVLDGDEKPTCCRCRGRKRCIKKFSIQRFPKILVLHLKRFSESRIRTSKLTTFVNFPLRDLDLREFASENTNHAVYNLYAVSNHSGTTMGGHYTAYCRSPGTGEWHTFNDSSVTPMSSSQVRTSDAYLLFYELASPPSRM

SMILES	outcome
CC(C)NCC(O)COc1cccc2[nH]ccc12 (centres undefined)	inactive
CC/C(=C(\c1ccccc1)c1ccc(OCCN(C)C)cc1)c1ccccc1	inactive
C[N+](C)(C)CCCCCC[N+](C)(C)C	inactive
CC(=O)N[C@@H](CS)C(=O)O	inactive
CC1(C)CCC2=C(O1)c1ccccc1C(=O)C2=O	inactive
C[N+](C)(C)CC(=O)O	inactive
CC(=O)CCCCn1c(=O)c2c(ncn2C)n(C)c1=O	inactive
COC(=O)[C@@H]1[C@H]2C[C@H]3c4[nH]c5ccccc5c4CCN3C[C@@H]2CC[C@@H]1O	inactive
O=C1NC(=O)C(c2ccccc2)(c2ccccc2)N1	inactive
O=C1NCC2(CCN(CCc3ccccc3)CC2)O1	inactive
CC(=O)c1ccc(S(=O)(=O)NC(=O)NC2CCCCC2)cc1	inactive
CCCCC1C(=O)N(c2ccccc2)N(c2ccccc2)C1=O	inactive
COc1ccc(Cc2nccc3cc(OC)c(OC)cc23)cc1OC	inactive
CCN(CC)C(=O)c1ccc(O)c(OC)c1	inactive
CC(=O)O[C@]1(C(C)=O)CC[C@H]2[C@@H]3C=C(Cl)C4=CC(=O)[C@@H]5C[C@@H]5[C@]4(C)[C@H]3CC[C@@]21C	inactive
CCn1cc(C(=O)O)c(=O)c2ccc(C)nc21	inactive
CCCCCN(C)CCC(O)(P(=O)(O)O)P(=O)(O)O	inactive

SMILES	outcome
O=C(NCCN1CCOCC1)c1ccc(Cl)cc1	inactive
CCN(CC)CCOC(=O)c1ccc(N)cc1	inactive
CC1=C(/C=C/C(C)=C/C=C/C(C)=C/C(=O)Nc2ccc(O)cc2)C(C)(C)CCC1	inactive
CC(C)(C)c1ccc(C(O)CCCN2CCC(C(O)(c3ccccc3)c3ccccc3)CC2)cc1 (centres undefined)	inactive
NC(N)=Nc1nc(CSCC/C(N)=N/S(N)(=O)=O)cs1	inactive
CN(C)CCC(c1ccccc1)c1ccccn1 (centres undefined)	inactive
COc1cccc(-c2cc(=O)c3ccccc3o2)c1N	inactive
CCN1CCC[C@H]1CNC(=O)c1cc(S(N)(=O)=O)ccc1OC	inactive
CCCNC(=O)NS(=O)(=O)c1ccc(Cl)cc1	inactive
Cc1cccc(C)c1OCC(C)N (centres undefined)	inactive
O=c1c(-c2ccc(O)cc2)coc2cc(O)ccc12	inactive
Clc1ccc(Cn2c(CN3CCCC3)nc3ccccc32)cc1	inactive
CC(C)OC(=O)C(C)(C)Oc1ccc(C(=O)c2ccc(Cl)cc2)cc1	inactive
O=C(O)CCc1nc(-c2ccccc2)c(-c2ccccc2)o1	inactive
NCCS	inactive
O=c1cc(-c2ccc(O)cc2)oc2cc(O)cc(O)c12	inactive
COc1ccccc1N1CCN(CCCNc2cc(=O)n(C)c(=O)n2C)CC1	inactive
